Test results published in article PMC5540273 (PLoS ONE, 2017).

The compounds below were run on LTK. Conditions: concentration: 1 μM, replicates: in singlicate; n = 1.
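Also: KINOMEscan kinase panel screen.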

Q: How did the “%Inh” value turn out when `COc1ccc(Nc2nccc(N3CCC(NC(=O)Nc4cccc(OC)c4)C3)n2)cc1` (stereo not shown) [GSK1379742] was run?
A: 0%

Q: With `Cc1ccc(C)c(NC(=O)NC2CCN(c3ccnc(Nc4ccc(F)cc4)n3)C2)c1` (stereo not shown) [GSK1379720] as the compound, how does the “%Inh” value read?
A: 17%

Q: `c1ccc(-c2n[nH]cc2Nc2ccnc3ccccc23)nc1` [GW694077] was tested. Which “%Inh” value did it give?
A: 0%

Q: How did the “%Inh” value turn out when `COc1cc(Nc2nccc(N3CCC(NC(=O)Nc4cccc(C(C)=O)c4)C3)n2)cc(OC)c1OC` (stereo not shown) [GSK1379753] was run?
A: 100%

Q: For `O=C(Nc1cccc(-c2nn3ncccc3c2-c2ccnc(Nc3ccccc3)n2)c1)c1c(F)cccc1F` [GSK198271], which “%Inh” value is on record?
A: 0%

Q: With `c1ccc(-c2cnc3nccnn23)cc1` [AH20685] as the compound, how does the “%Inh” value read?
A: 0%

Q: `Cl.c1ccc(-c2ccc3c(Nc4ccc5[nH]ncc5c4)ccnc3c2)nc1` [GW440137] was tested. Which “%Inh” value did it give?
A: 18%

Q: Which “%Inh” value does the source give for `Fc1ccc(-c2ncn(C3CCNCC3)c2-c2ccnc(Oc3ccc(-c4ccccc4)cc3)n2)cc1` [SB-245391] here?
A: 12%

Q: How did the “%Inh” value turn out when `Clc1ccc(-c2nn3ncccc3c2-c2ccnc(Nc3ccc4c(c3)OCCO4)n2)cc1` [GW829116] was run?
A: 19%

Q: `Cc1ccc(F)c(C(=O)Nc2cccc(-c3nn4ccccc4c3-c3ccnc(Nc4cccc(F)c4)n3)c2)c1F` [GSK361061] was tested. Which “%Inh” value did it give?
A: 9%

Q: Which “%Inh” value does the source give for `CNC(=O)c1ccccc1Nc1nc(Nc2ccc(N3CCOCC3)cc2)ncc1Cl.Cl` [GSK1576028] here?
A: 100%

Q: Which “%Inh” value does the source give for `Cc1cccc(Nc2nc(N[C@H]3CCNC3)ncc2C(N)=O)c1.Cl` [GSK2197149] here?
A: 0%

Q: With `CCn1c(-c2nonc2N)nc2c(C#CC(C)(C)O)nc(OC[C@H](N)c3ccccc3)cc21` [GSK943949] as the compound, how does the “%Inh” value read?
A: 0%

Q: With `COc1cc(Nc2ncc3c(C)nc(-c4cc5ccccc5[nH]4)n3n2)cc(OC)c1OC` [GW869516] as the compound, how does the “%Inh” value read?
A: 0%

Q: Which “%Inh” value does the source give for `Cl.NC(=O)c1cccc(Nc2nccc(Nc3ccc(Oc4c(Cl)cccc4Cl)c(Cl)c3)n2)c1` [GW659009] here?
A: 80%

Q: For `Cl.c1ccc(-c2ccc3c(Nc4ccc5[nH]ccc5c4)ccnc3c2)nc1` [GW440138], which “%Inh” value is on record?
A: 18%

Q: With `CN1CCN(CCCNc2nccc(-c3c(-c4ccc(F)cc4)nn4cc(C(F)(F)F)ccc34)n2)CC1` [GW621581] as the compound, how does the “%Inh” value read?
A: 0%

Q: `O=C(Nc1n[nH]c2cc(-c3ccoc3)ccc12)C1CC1` [SB-738481] was tested. Which “%Inh” value did it give?
A: 13%

Q: For `COc1cccc(C2=C(Nc3ccc(Cl)c(C(=O)O)c3)C(=O)NC2=O)c1` [SB-390769], which “%Inh” value is on record?
A: 0%

Q: Which “%Inh” value does the source give for `COc1cccc(-c2ccc3c(NC(=O)C4CC4)n[nH]c3n2)c1` [SB-710903] here?
A: 0%

Q: `COc1cccc(NC(=O)NC2CCN(c3ccnc(Nc4cc(OC)c(OC)c(OC)c4)n3)C2)c1` (stereo not shown) [GSK1379763] was tested. Which “%Inh” value did it give?
A: 62%

Q: With `CN(C)S(=O)(=O)c1cc(-c2ccc3nccc(-c4cccc(S(N)(=O)=O)c4)c3c2)cnc1N` [GSK1669921] as the compound, how does the “%Inh” value read?
A: 39%

Q: For `Cn1cc(-c2ccc3c(c2)CCN3C(=O)Cc2cccc(F)c2)c2c(N)ncnc21` [GSK2603358], which “%Inh” value is on record?
A: 33%

Q: For `COc1ccc(CNC(=O)NC2CCN(c3ccnc(Nc4ccc(F)cc4)n3)CC2)cc1` [GSK1379788], which “%Inh” value is on record?
A: 1%

Q: For `O=C(Nc1cccc(-c2nn3ccccc3c2-c2ccnc(Nc3cccc(F)c3)n2)c1)c1c(F)ccc(F)c1Cl` [GSK357952], which “%Inh” value is on record?
A: 10%

Q: Which “%Inh” value does the source give for `Cl.Cl.NCC(NCc1ccc(-c2ccnc3[nH]ccc23)s1)c1ccccc1` (stereo not shown) [GSK1321565] here?
A: 31%

Q: How did the “%Inh” value turn out when `CCc1ccc(-c2ccc3c(c2)-c2c(cnn2C)S(=O)(=O)N3C)cc1` was run?
A: 3%

Q: Which “%Inh” value does the source give for `O=C(O)C(F)(F)F.O=C(O)C(F)(F)F.O=c1[nH]ccc2nc(N[C@@H]3CCCNC3)nc(Nc3ccc(S(=O)(=O)N4CCOCC4)cc3)c12` [GSK2177277] here?
A: 79%

Q: `Cc1occc1-c1ncc(OC[C@@H](N)Cc2c[nH]c3ccccc23)cc1-c1ccc2[nH]nc(C)c2c1.O=C(O)C(F)(F)F` [GSK682037] was tested. Which “%Inh” value did it give?
A: 42%

Q: Which “%Inh” value does the source give for `COCCOCCOc1cc2ncc3c4ccc(C#N)cc4[nH]c3c2cc1OC` here?
A: 34%

Q: `CN(C)Cc1ccc(-c2ccc3c(Nc4ccc(Oc5ccccn5)cc4)ccnc3c2)o1` [GW567148] was tested. Which “%Inh” value did it give?
A: 0%

Q: Which “%Inh” value does the source give for `Cc1ccc(C(=O)N2CC[C@@H](O)C2)cc1-n1c(C)cc(OCc2ccc(F)cc2F)c(Br)c1=O` here?
A: 0%

Q: Which “%Inh” value does the source give for `Cn1cc(-c2[nH]c3cc(NC(=O)[C@H](N)C4CCCCC4)cc4c3c2C=NNC4=O)cn1` here?
A: 0%

Q: For `COc1cc(Nc2nccc(-c3c(-c4cccc(NC(=O)c5c(F)cccc5F)c4)nn4ncccc34)n2)cc(OC)c1OC` [GSK327238], which “%Inh” value is on record?
A: 61%

Q: `CC(=O)Nc1nc2cnc(Nc3cc(NC(=O)c4cccc(C5(C#N)CC5)c4Cl)ccc3C)nc2s1` was tested. Which “%Inh” value did it give?
A: 0%

Q: For `Cc1ccc(C(=O)Nc2ccc(Nc3ccnc4cc(-c5nccs5)ccc34)cc2O)cc1.Cl` [GW494702], which “%Inh” value is on record?
A: 1%

Q: How did the “%Inh” value turn out when `Nc1ncc(-c2cccnc2)c2scc(-c3ccc4c(c3)CCN4C(=O)Cc3ccccc3)c12` [GSK683281] was run?
A: 50%
